# Reference: article PMC5540273 (PLoS ONE, 2017)
# System: CDK8
# Settings: concentration: 1 μM,replicates: in singlicate; n = 1
# 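Further: KINOMEscan kinase panel screen.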
row,Compound,%Inh
1,COC(=O)Nc1nc2cc(Oc3ccc(NC(=O)Nc4cc(C(F)(F)F)ccc4Cl)cc3)ccc2[nH]1.Cl [GW697465],86%
2,O=C(Nc1n[nH]c2cc(-c3ccco3)ccc12)C1CC1 [SB-737447],0%
3,Cc1cccc2c(-c3ccncc3)c(-c3ccc(F)cc3)nn12.Cl [GW461487],25%
4,CN1CCN(CCNc2nc3cc(Oc4ccc(NC(=O)Nc5cc(C(F)(F)F)ccc5F)cc4)ccc3[nH]2)CC1.Cl.Cl [GW768504],55%
5,c1ccc(Oc2ccc(Nc3ccnc4ccc(-c5ccccn5)cc34)cc2)cc1 [GW407034],0%
6,CC(=O)Nc1nc2cnc(Nc3cc(NC(=O)c4cccc(CC(C)(C)C#N)c4)ccc3C)nc2s1,67%
7,O=C(NCC1CC1)c1ccc(-c2cc(C(=O)NC3CC3)ccc2F)cc1 [GW810445],62%
8,Cc1ccc(CC(=O)N2CCc3cc(-c4cn(C)c5ncnc(N)c45)ccc32)cc1 [GSK2634758],83%
9,CSc1nccc(-c2c(-c3ccc(F)cc3)ncn2CCCN2CCOCC2)n1.Cl [SB-217146],1%
10,O=C(Nc1ccccc1)c1cccc(Oc2ccc3nccn3n2)c1,0%
11,COc1cccc(C2=C(Nc3cccc(Cl)c3)C(=O)NC2=O)c1 [SB-341556],0%
12,Cn1ccc2ncnc(Oc3ccc(NC(=O)Nc4cccc(C(F)(F)F)c4)c(Cl)c3)c21,95.9%
13,Cc1ccn2nc(-c3ccc(F)cc3)c(-c3ccncc3)c2c1.Cl [GW457859],12%
14,CCCC(=O)Nc1n[nH]c2ncccc12 [SB-601436],0%
15,Cn1ccc2ncnc(Oc3ccc(NC(=O)Nc4cccc(C(F)(F)F)c4)c(F)c3)c21,100%
16,C[C@@H]1CNc2c(sc3ccc4nc(-c5ccc(O)cc5)ccc4c23)C(=O)N1,63%
17,N#Cc1cccc(C(=O)NC2CCN(c3ccnc(Nc4ccc(F)cc4)n3)C2)c1 (centres unmarked) [GSK1379708],19%
18,Nc1nccc(-c2ccc3c(N)n[nH]c3c2)n1 [GSK1034945],13%
19,COc1cccc(CNC(=O)NC2CCN(c3ccnc(Nc4cc(OC)c(OC)c(OC)c4)n3)C2)c1 (centres unmarked) [GSK1379765],29%

row,Compound,%Inh
1,COc1cc2c(Nc3ccc(NC(=O)c4ccccc4)cc3)ncnc2cc1OCCCN1CCOCC1 [GSK301329],0%
2,CC(=O)Nc1ccc(-c2cc3ncnc(SCC(=O)O)c3s2)cc1,0%
3,CCn1c(-c2nonc2N)nc2cncc(Br)c21 [SB-738004],50%
4,CCOC(=O)N1CCC(n2cnc(-c3ccc(F)cc3)c2-c2ccnc(N)n2)CC1 [SB-219952],22%
5,NC(=O)Nc1sc(-c2ccc(F)cc2)cc1C(N)=O [GW789449],46%
6,COc1cc2ncn(-c3cc(OCC4CCCCC4)c(C(N)=O)s3)c2cc1OC [GSK204559],5%
7,Cl.Cl.NC[C@H](CC1CCCCC1)NC(=O)c1ccc(-c2ccnc3[nH]ccc23)s1 [GSK1581428],11%
8,Cc1n[nH]c2cc(Nc3ccnc(Nc4cccc(CN5CCOCC5)c4)n3)ccc12 [GW682569],35%
9,Cc1ccc(Nc2ccnc(Nc3ccc4c(c3)CS(=O)(=O)C4)n2)cc1O.Cl [GW579362],38%
10,Cc1ccc2c(-c3ccnc(Nc4ccc(C(F)(F)F)cc4)n3)cnn2n1 [GW819776],36%
11,CS(=O)(=O)c1cccc(CNc2nc(Nc3ccc4c(c3)[C@@H]3C[C@@H]4CNC3=O)ncc2C(F)(F)F)c1,0%
12,Cl.c1ccc(Oc2ccc(Nc3ccnc4cc(-c5ccc(CN6CCNCC6)o5)ccc34)cc2)nc1 [GW567142],0%
13,CN(c1ccc2c(c1)nc(NCc1ccc(F)cc1)n2C)c1ccnc(Nc2ccc(CS(C)(=O)=O)cc2)n1.Cl [GW813244],2%
14,CS(=O)c1ccc(-c2coc3ccc(-c4n[nH]c(=O)o4)cc23)cc1 (centres unmarked),91.1%
15,Cn1ccc2ncnc(Oc3ccc(NC(=O)Nc4ccnc(C(F)(F)F)c4)c(Cl)c3)c21,95.5%
16,C[C@@H]1CCN(C(=O)N2CCCC2)C[C@@H]1N(C)c1ncnc2[nH]ccc12,24%
17,CCn1c(-c2nonc2N)nc2cncc(CNC3CCNCC3)c21.Cl [SB-747651],24%
18,Cc1cccc(-c2nc(Nc3ccncc3)c3sccc3n2)n1 [GW869641],8%

# System: CDK9
# Settings: concentration: 1 μM,replicates: in singlicate; n = 1
row,Compound,%Inh
1,COC(=O)Nc1nc2cc(Oc3ccc(NC(=O)Nc4cc(C(F)(F)F)ccc4Cl)cc3)ccc2[nH]1.Cl [GW697465],0%
2,O=C(Nc1n[nH]c2cc(-c3ccco3)ccc12)C1CC1 [SB-737447],11%
3,Cc1cccc2c(-c3ccncc3)c(-c3ccc(F)cc3)nn12.Cl [GW461487],0%
4,CN1CCN(CCNc2nc3cc(Oc4ccc(NC(=O)Nc5cc(C(F)(F)F)ccc5F)cc4)ccc3[nH]2)CC1.Cl.Cl [GW768504],0%
5,c1ccc(Oc2ccc(Nc3ccnc4ccc(-c5ccccn5)cc34)cc2)cc1 [GW407034],0%
6,CC(=O)Nc1nc2cnc(Nc3cc(NC(=O)c4cccc(CC(C)(C)C#N)c4)ccc3C)nc2s1,10%
7,O=C(NCC1CC1)c1ccc(-c2cc(C(=O)NC3CC3)ccc2F)cc1 [GW810445],0%
8,Cc1ccc(CC(=O)N2CCc3cc(-c4cn(C)c5ncnc(N)c45)ccc32)cc1 [GSK2634758],0%
9,CSc1nccc(-c2c(-c3ccc(F)cc3)ncn2CCCN2CCOCC2)n1.Cl [SB-217146],0%
10,O=C(Nc1ccccc1)c1cccc(Oc2ccc3nccn3n2)c1,94.6%
11,COc1cccc(C2=C(Nc3cccc(Cl)c3)C(=O)NC2=O)c1 [SB-341556],0%
12,Cn1ccc2ncnc(Oc3ccc(NC(=O)Nc4cccc(C(F)(F)F)c4)c(Cl)c3)c21,2%
13,Cc1ccn2nc(-c3ccc(F)cc3)c(-c3ccncc3)c2c1.Cl [GW457859],0%
14,CCCC(=O)Nc1n[nH]c2ncccc12 [SB-601436],0%
15,Cn1ccc2ncnc(Oc3ccc(NC(=O)Nc4cccc(C(F)(F)F)c4)c(F)c3)c21,24%
16,C[C@@H]1CNc2c(sc3ccc4nc(-c5ccc(O)cc5)ccc4c23)C(=O)N1,67%
17,N#Cc1cccc(C(=O)NC2CCN(c3ccnc(Nc4ccc(F)cc4)n3)C2)c1 (centres unmarked) [GSK1379708],0%
18,Nc1nccc(-c2ccc3c(N)n[nH]c3c2)n1 [GSK1034945],2%
19,COc1cccc(CNC(=O)NC2CCN(c3ccnc(Nc4cc(OC)c(OC)c(OC)c4)n3)C2)c1 (centres unmarked) [GSK1379765],0%

row,Compound,%Inh
1,COc1cc2c(Nc3ccc(NC(=O)c4ccccc4)cc3)ncnc2cc1OCCCN1CCOCC1 [GSK301329],0%
2,CC(=O)Nc1ccc(-c2cc3ncnc(SCC(=O)O)c3s2)cc1,85%
3,CCn1c(-c2nonc2N)nc2cncc(Br)c21 [SB-738004],4%
4,CCOC(=O)N1CCC(n2cnc(-c3ccc(F)cc3)c2-c2ccnc(N)n2)CC1 [SB-219952],0%
5,NC(=O)Nc1sc(-c2ccc(F)cc2)cc1C(N)=O [GW789449],0%
6,COc1cc2ncn(-c3cc(OCC4CCCCC4)c(C(N)=O)s3)c2cc1OC [GSK204559],0%
7,Cl.Cl.NC[C@H](CC1CCCCC1)NC(=O)c1ccc(-c2ccnc3[nH]ccc23)s1 [GSK1581428],39%
8,Cc1n[nH]c2cc(Nc3ccnc(Nc4cccc(CN5CCOCC5)c4)n3)ccc12 [GW682569],4%
9,Cc1ccc(Nc2ccnc(Nc3ccc4c(c3)CS(=O)(=O)C4)n2)cc1O.Cl [GW579362],37%
10,Cc1ccc2c(-c3ccnc(Nc4ccc(C(F)(F)F)cc4)n3)cnn2n1 [GW819776],23%
11,CS(=O)(=O)c1cccc(CNc2nc(Nc3ccc4c(c3)[C@@H]3C[C@@H]4CNC3=O)ncc2C(F)(F)F)c1,27%
12,Cl.c1ccc(Oc2ccc(Nc3ccnc4cc(-c5ccc(CN6CCNCC6)o5)ccc34)cc2)nc1 [GW567142],0%
13,CN(c1ccc2c(c1)nc(NCc1ccc(F)cc1)n2C)c1ccnc(Nc2ccc(CS(C)(=O)=O)cc2)n1.Cl [GW813244],57%
14,CS(=O)c1ccc(-c2coc3ccc(-c4n[nH]c(=O)o4)cc23)cc1 (centres unmarked),0%
15,Cn1ccc2ncnc(Oc3ccc(NC(=O)Nc4ccnc(C(F)(F)F)c4)c(Cl)c3)c21,0%
16,C[C@@H]1CCN(C(=O)N2CCCC2)C[C@@H]1N(C)c1ncnc2[nH]ccc12,0%
17,CCn1c(-c2nonc2N)nc2cncc(CNC3CCNCC3)c21.Cl [SB-747651],0%
18,Cc1cccc(-c2nc(Nc3ccncc3)c3sccc3n2)n1 [GW869641],11%
